# Assay results published in PubChem BioAssay (Tox21).
# Records with an inconclusive call do not appear. Where a call stands in place of a potency, no number is given. The source holds several records for some structures; these can differ, active in one and inactive in another. The source made the active and inactive calls. Unless noted, the call rests on the fitted dose curve.
# What was measured:
# [1] = Nuclear factor erythroid 2-related factor 2/antioxidant responsive element (Nrf2/ARE) small molecule agonists: qHTS cell viability counter screen in human keratinocytes (AID 1919968; active means well fitted curve in the direction sought with a large enough effect in the repeat runs; an effect the other way counts as inactive or inconclusive; further: nearly all actives have a fitted effect of over 55% in size)
# Method in brief: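 HaCaT ARE reporter line, 1,500 cells/well; 5 h settle, 37 C/5% CO2; cpd in DMSO pinned; 23 h exposure; CellTiter-Fluor, 1 h; fluorescence.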
# [2] = Nuclear factor erythroid 2-related factor 2/antioxidant responsive element (Nrf2/ARE) small molecule agonists: luciferase reporter gene qHTS assay in human keratinocytes (AID 1919969); further: nearly all actives have a fitted effect of over 35% in size
# [3] = target: Gonadotropin-releasing hormone receptor (Homo sapiens) (UniProt P30968); experiment: Human gonadotropin-releasing hormone receptor (GnRHR) small molecule agonists, calcium flux assay in GnRHR-HEK293 cells (AID 1920063); further: nearly all actives have a fitted effect of over 35% in size
# Method in brief: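 GnRHR-HEK293, 1500 cells/well, 18 h 37 C/5% CO2; Ca dye 1 h 37 C; cpd pinned (DMSO), agonist mode; kinetic FL 480/540, 3 min, 1 s reads; 15 conc, n=3.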
# [4] = target: KiSS-1 receptor (Homo sapiens) (UniProt Q969F8); experiment: Human kisspeptin (KISS1R) small molecule agonists, calcium flux assay in KISS1R-HEK293 cells (AID 1920064; active means well fitted curve in the direction sought with a large enough effect in the repeat runs; an effect the other way counts as inactive or inconclusive)
# Method in brief: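 Stable human KISS1R HEK293 line; 18 h plating, 37 C/5% CO2; calcium dye 1 h 37 C; compound pin transfer; kinetic fluorescence Ex/Em 480/540, 3 min.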
# [5] = G protein-coupled receptor (GPCR) small molecule agonists, calcium flux assay: HEK293 wild type cell line counter screen (AID 1920065)
# Method in brief: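 Kinetic fluorescence at Ex/Em 480/540, recorded every second over 3 min, served as the read-out after compound addition. Each compound was tested at 15 concentrations in triplicate on cells pre-loaded with calcium dye for 1 h.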
# [6] = p53 small molecule agonists, cell-based qHTS assay with human liver microsomes (AID 1963577);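 further: p53 response element beta-lactamase reporter cells with liver microsomes plus NADPH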
# Method in brief: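 HLM-supplemented p53RE-bla reporter assay: 16 h compound exposure at 37 C, microsomes and NADPH each 0.5 mg/mL final, read by fluorescence intensity.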
# [7] = p53 small molecule agonists, cell-based qHTS assay with rat liver microsomes (AID 1963578)
# Method in brief: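 Quantitative HTS of the Tox21 10K library: p53RE-bla cells, rat liver microsomes plus NADPH at 0.5 mg/mL final each, 16 h at 37 C, beta-lactamase fluorescence detection.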
# [8] = p53 small molecule agonists, cell-based qHTS assay with human liver microsomes: qHTS cell viability counter screen (AID 1963579); further: nearly all actives have a fitted effect of over 45% in size
# Method in brief: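 Viability of p53RE-bla cells is measured as CellTiter-Glo luminescence following a 16 h, 37 C incubation with compound, liver microsomes from human donors and NADPH.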
# [9] = p53 small molecule agonists, cell-based qHTS assay with rat liver microsomes: qHTS cell viability counter screen (AID 1963580); further: nearly all actives have a fitted effect of over 45% in size; further: potency means the concentration at half of the fitted maximal effect
# Method in brief: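 Viability is assessed in parallel with the p53 reporter read: HCT-116 p53RE-bla cells receive compounds plus rat microsomes and NADPH (0.5 mg/mL final apiece), incubate 16 h at 37 C, and then CellTiter-Glo luminescence is recorded.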
# [10] = p53 small molecule agonists, cell-based qHTS assay: qHTS cell viability counter screen (AID 1963581); further: nearly all actives have a fitted effect of over 45% in size
# Method in brief: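 HCT-116 p53RE-bla cells, 4,000/well, plated 5 h before compound pin transfer; 16 h at 37 C; bla substrate 2 h RT; then CellTiter-Glo, 30 min RT, luminescence.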
# [11] = p53 small molecule agonists, cell-based qHTS assay (AID 1963582; active means well fitted activation curve with a large enough effect in the signal ratio in the repeat runs, not every such curve was filed as active; the % refers to the signal ratio)
# Method in brief: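 Reporter line: p53RE-bla. Pre-incubation 5 h, 37 C, 5% CO2; compound (DMSO, pin tool) 16 h, 37 C; B/G FRET substrate 2 h RT; fluorescence intensity read.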
# [12] = target: 5-hydroxytryptamine receptor 2A (Homo sapiens) (UniProt P28223); experiment: 5-hydroxytryptamine receptor 2A (HTR2A) small molecule antagonists, cell-based qHTS assay (AID 1963586); further: nearly all actives have a fitted effect of over 45% in size; further: potency means the concentration at half of the fitted maximal effect
# Method in brief: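 Antagonist-mode intracellular calcium assay: DOI (4 nM) added after 5 min compound pre-incubation at room temperature to dye-loaded HTR2A-CHO cells. Fluorescence followed for 3 min, sampled every second.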
# [13] = target: 5-hydroxytryptamine receptor 2A (Homo sapiens) (UniProt P28223); experiment: 5-hydroxytryptamine receptor 2A (HTR2A) small molecule agonists, cell-based qHTS assay (AID 1963587); further: nearly all actives have a fitted effect of over 30% in size
# Method in brief: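 CHO cells stably expressing human HTR2A, plated 18 h, loaded with calcium dye 1 h at 37 C. Agonist mode: compounds added and intracellular calcium fluorescence recorded kinetically for 2 min at 1 sec intervals.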
# [14] = target: Muscarinic acetylcholine receptor M1 (Homo sapiens) (UniProt P11229); experiment: Cholinergic receptor muscarinic 1 (CHRM1) small molecule agonists, cell-based qHTS assay (AID 1963589); further: nearly all actives have a fitted effect of over 35% in size
# Method in brief: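 Human M1 in stable CHO line; 18 h plating, 1 h dye load 37 C; cpd added (agonist mode); Ca2+ fluorescence kinetic read, 1 s intervals; 15 conc, 3 runs.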
# [15] = cAMP Responsive Elements (CRE) small molecule agonists, cell-based qHTS assay (AID 1963590)
# Method in brief: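 HEK 293T CRE-bla, 2,000 cells/well, 18 h preincubation 37 C/5% CO2; cpds (DMSO) pinned, 3 h; LiveBLAzer B/G FRET substrate, 2 h RT.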
# [16] = target: Beta-2 adrenergic receptor (Homo sapiens) (UniProt P07550); experiment: Adrenergic beta2 receptor (ADRB2) small molecule antagonists, cell-based qHTS assay (AID 1963592); further: series mostly up to about 92 µM; nearly all actives have a fitted effect of over 50% in size
# Method in brief: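 Cells (CHO, stable ADRB2 overexpression) incubated 18-20hr at 37C; compounds added from DMSO; agonist mix (1nM isoproterenol, 100uM IBMX, 25uM Ro-20-1724) added; 0.5hr RT; d2-cAMP and anti-cAMP-cryptate added; 1hr RT; 665/615 nm read.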
# [17] = target: D(2) dopamine receptor (Homo sapiens) (UniProt P14416); experiment: Dopamine D2 receptor (DRD2) small molecule agonists, cell-based qHTS assay (AID 1963594); further: nearly all actives have a fitted effect of over 35% in size
# Method in brief: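 HEK293 cells stably expressing human DRD2, pre-treated with PDE inhibitor Ro20-1724 (0.1 mM final) and compound 10 min at room temperature, then stimulated with NKH477 (200nM […]) for 30 min. cAMP read by HTRF (665/620 nm).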
# [18] = target: D(2) dopamine receptor (Homo sapiens) (UniProt P14416); experiment: Dopamine D2 receptor (DRD2) small molecule antagonists, cell-based qHTS assay (AID 1963595; active means well fitted inhibition curve with a large enough effect in the signal ratio in the repeat runs, with a control signal flat; the % refers to the signal ratio)
# Method in brief: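 HTRF cAMP read-out at 665 and 620 nm emission (340 nm excitation). Antagonist mode: compounds were tested against 12 nM quinpirole in DRD2-HEK293 cells, with 200 nM NKH477 raising cAMP and 0.1 mM Ro20-1724 blocking its breakdown.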
# [19] = cAMP Responsive Elements (CRE) small molecule antagonists, cell-based qHTS assay (AID 1963591; active means well fitted inhibition curve with a large enough effect in the signal ratio in the repeat runs, not every such curve was filed as active; the % refers to the signal ratio)
# Method in brief: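 Beta-lactamase reporter read by FRET substrate (LiveBLAzer B/G) after 2 h at room temperature. CRE-bla HEK293T cells had received compound plus 0.25 uM (final) NKH477 for 3 h at 37 °C.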
# [20] = target: Muscarinic acetylcholine receptor M1 (Homo sapiens) (UniProt P11229); experiment: Cholinergic receptor muscarinic 1 (CHRM1) small molecule antagonists, cell-based qHTS assay (AID 1963588); further: nearly all actives have a fitted effect of over 40% in size; further: potency means the concentration at half of the fitted maximal effect
# Method in brief: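 CHRM1-CHO calcium-flux assay, antagonist mode. Cells were seeded 18 h, dye-loaded 1 h at 37 C and given compound for 5 min at RT, then acetylcholine was added at 50nM. FDSS fluorescence was read 3 min; 15 concentrations, three runs.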
# Sequence of KiSS-1 receptor (Homo sapiens) (Q969F8 whole entry, looked up): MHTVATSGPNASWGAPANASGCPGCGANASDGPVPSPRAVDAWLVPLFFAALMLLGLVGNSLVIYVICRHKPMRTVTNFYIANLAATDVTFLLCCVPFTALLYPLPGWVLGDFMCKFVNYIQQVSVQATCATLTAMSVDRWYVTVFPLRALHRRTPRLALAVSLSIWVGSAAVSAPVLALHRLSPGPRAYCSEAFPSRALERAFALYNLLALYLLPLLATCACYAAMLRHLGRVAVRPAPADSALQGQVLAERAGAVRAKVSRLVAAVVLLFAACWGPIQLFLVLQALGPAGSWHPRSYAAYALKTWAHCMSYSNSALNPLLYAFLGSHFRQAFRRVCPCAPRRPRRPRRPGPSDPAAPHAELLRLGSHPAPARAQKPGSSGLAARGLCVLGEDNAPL
# Sequence of 5-hydroxytryptamine receptor 2A (Homo sapiens) (P28223 whole entry, looked up): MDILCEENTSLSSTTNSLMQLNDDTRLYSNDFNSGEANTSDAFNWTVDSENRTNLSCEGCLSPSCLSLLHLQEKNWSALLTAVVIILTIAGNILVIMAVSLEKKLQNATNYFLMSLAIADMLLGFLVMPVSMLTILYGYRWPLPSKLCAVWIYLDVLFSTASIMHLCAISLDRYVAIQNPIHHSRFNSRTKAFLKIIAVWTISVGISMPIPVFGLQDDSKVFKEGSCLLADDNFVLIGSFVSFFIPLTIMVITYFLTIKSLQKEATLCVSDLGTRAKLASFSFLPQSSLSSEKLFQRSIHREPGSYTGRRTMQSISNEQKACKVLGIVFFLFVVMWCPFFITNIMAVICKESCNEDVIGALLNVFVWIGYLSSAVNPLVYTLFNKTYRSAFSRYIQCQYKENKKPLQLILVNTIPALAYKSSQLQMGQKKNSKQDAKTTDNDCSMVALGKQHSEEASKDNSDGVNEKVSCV
# Sequence of D(2) dopamine receptor (Homo sapiens) (P14416 whole entry, looked up): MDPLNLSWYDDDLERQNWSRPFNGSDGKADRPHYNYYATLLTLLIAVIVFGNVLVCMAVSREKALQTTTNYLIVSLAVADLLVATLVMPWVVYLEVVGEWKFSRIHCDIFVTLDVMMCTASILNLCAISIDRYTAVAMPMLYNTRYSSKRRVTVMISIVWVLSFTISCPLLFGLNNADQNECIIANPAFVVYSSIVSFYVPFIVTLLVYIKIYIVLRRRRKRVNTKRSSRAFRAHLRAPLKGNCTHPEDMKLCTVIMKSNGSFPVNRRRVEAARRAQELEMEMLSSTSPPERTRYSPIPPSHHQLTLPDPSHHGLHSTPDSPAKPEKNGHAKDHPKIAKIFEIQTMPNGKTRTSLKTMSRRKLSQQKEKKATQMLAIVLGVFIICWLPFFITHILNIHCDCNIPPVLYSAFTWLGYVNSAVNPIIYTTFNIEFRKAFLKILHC
# Sequence of Beta-2 adrenergic receptor (Homo sapiens) (P07550 whole entry, looked up): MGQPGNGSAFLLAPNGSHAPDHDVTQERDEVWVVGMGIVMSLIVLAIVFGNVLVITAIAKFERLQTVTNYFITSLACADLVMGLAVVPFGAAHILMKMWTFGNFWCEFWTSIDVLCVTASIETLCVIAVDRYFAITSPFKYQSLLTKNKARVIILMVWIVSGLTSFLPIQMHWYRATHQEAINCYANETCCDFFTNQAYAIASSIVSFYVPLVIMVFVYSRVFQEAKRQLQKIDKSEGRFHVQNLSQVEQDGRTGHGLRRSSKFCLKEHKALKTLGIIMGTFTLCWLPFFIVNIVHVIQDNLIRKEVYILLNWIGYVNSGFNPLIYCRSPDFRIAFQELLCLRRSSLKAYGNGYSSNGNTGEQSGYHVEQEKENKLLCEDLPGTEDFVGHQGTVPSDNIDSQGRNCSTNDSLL
# Sequence of Muscarinic acetylcholine receptor M1 (Homo sapiens) (P11229 whole entry, looked up): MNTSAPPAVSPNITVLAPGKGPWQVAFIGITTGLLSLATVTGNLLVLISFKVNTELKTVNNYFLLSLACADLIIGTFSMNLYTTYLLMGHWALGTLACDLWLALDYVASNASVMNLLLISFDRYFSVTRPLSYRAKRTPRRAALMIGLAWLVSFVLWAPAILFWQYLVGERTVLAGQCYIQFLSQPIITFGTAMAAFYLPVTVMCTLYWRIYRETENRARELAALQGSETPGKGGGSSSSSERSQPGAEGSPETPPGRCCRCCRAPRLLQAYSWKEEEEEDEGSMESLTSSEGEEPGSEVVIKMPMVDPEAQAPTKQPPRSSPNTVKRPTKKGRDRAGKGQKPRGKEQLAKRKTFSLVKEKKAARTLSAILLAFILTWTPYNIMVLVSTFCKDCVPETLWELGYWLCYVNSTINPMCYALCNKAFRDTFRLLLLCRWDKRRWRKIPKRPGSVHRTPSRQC
# Sequence of Gonadotropin-releasing hormone receptor (Homo sapiens) (P30968 whole entry, looked up): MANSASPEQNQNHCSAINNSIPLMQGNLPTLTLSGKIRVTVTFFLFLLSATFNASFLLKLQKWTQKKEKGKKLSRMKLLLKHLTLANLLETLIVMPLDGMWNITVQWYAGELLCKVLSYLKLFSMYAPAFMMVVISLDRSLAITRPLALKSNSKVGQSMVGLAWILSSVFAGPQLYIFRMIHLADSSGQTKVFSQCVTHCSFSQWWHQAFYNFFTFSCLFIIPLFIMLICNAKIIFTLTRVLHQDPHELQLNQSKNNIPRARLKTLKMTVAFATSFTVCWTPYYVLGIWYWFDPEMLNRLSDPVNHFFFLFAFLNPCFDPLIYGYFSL
Compound,Potency [1],Potency [2],Potency [3],Potency [4],Potency [5],Potency [6],Potency [7],Potency [8],Potency [9],Potency [10],Potency [11],Potency [12],Potency [13],Potency [14],Potency [15],Potency [16],Potency [17],Potency [18],Potency [19],Potency [20]
C[N+](C)(C)CC(O)CCl (stereo not given),inactive,inactive,inactive,inactive,inactive,inactive,inactive,inactive,inactive,inactive,inactive,inactive,inactive,inactive,inactive,inactive,inactive,inactive,,
C[Si](C)(C)O[Si](C)(C)O[Si](C)(C)C,inactive,inactive,inactive,inactive,inactive,inactive,inactive,inactive,inactive,inactive,inactive,inactive,inactive,inactive,inactive,inactive,inactive,inactive,inactive,
O=C[O][Al]([O]C=O)[O]C=O,inactive,inactive,inactive,inactive,inactive,inactive,inactive,inactive,inactive,inactive,inactive,inactive,inactive,inactive,inactive,inactive,inactive,inactive,inactive,
O=c1c(-c2ccc(O)cc2)coc2cc(O)ccc12,inactive,inactive,inactive,inactive,inactive,inactive,inactive,inactive,10.1 µM (active),inactive,inactive,33.4 µM (active),inactive,inactive,,inactive,inactive,inactive,inactive,
CCCCc1ncc(/C=C(\Cc2cccs2)C(=O)O)n1Cc1ccc(C(=O)O)cc1,inactive,inactive,inactive,inactive,inactive,inactive,inactive,inactive,inactive,inactive,inactive,inactive,inactive,,inactive,inactive,inactive,inactive,,inactive
CCCC(=O)C(C)=O,inactive,inactive,inactive,inactive,inactive,inactive,inactive,inactive,inactive,inactive,inactive,inactive,inactive,inactive,inactive,inactive,inactive,inactive,,
CCCCCCCCO[C@@H]1O[C@H](CO)[C@@H](O)[C@H](O)[C@H]1O,inactive,inactive,inactive,inactive,inactive,inactive,inactive,inactive,inactive,inactive,inactive,inactive,inactive,inactive,inactive,inactive,inactive,,,
N#CC1(c2ccc(F)cc2)CCC(=O)CC1,inactive,inactive,inactive,inactive,inactive,inactive,inactive,inactive,inactive,inactive,inactive,inactive,,inactive,inactive,inactive,inactive,inactive,inactive,inactive
C=CC(=O)CCCCC,inactive,inactive,inactive,inactive,inactive,inactive,inactive,inactive,inactive,inactive,inactive,inactive,inactive,inactive,inactive,inactive,inactive,,inactive,
O=C(O)c1ccccc1-n1cc(C(=O)O)c(=O)c2cc(Nc3c(F)cc(F)cc3Cl)c(Cl)cc21,inactive,inactive,inactive,inactive,inactive,inactive,inactive,inactive,inactive,inactive,inactive,inactive,,inactive,inactive,inactive,,,inactive,inactive
CC(=O)c1cc(C)oc1C,inactive,inactive,inactive,inactive,inactive,inactive,inactive,inactive,inactive,inactive,inactive,inactive,,inactive,inactive,inactive,inactive,inactive,inactive,inactive
CCCCCCCCC(=O)OCC,inactive,inactive,inactive,inactive,inactive,inactive,inactive,inactive,inactive,inactive,inactive,inactive,inactive,inactive,inactive,inactive,inactive,inactive,inactive,
CCc1c(Br)c(Br)c(Br)c(Br)c1Br,inactive,inactive,inactive,inactive,inactive,inactive,inactive,inactive,inactive,inactive,inactive,inactive,,inactive,inactive,inactive,inactive,,inactive,inactive
OCC#CCO,inactive,inactive,inactive,inactive,inactive,inactive,inactive,inactive,inactive,inactive,inactive,inactive,,inactive,inactive,inactive,inactive,inactive,inactive,17 µM (active) and inactive
CC(C)OC=O,inactive,inactive,inactive,inactive,inactive,inactive,inactive,inactive,inactive,inactive,inactive,inactive,inactive,inactive,inactive,inactive,inactive,inactive,inactive,
